# The panel holds about 79,000 compounds, 15% with a hit somewhere; the sample as a whole holds those more often. A number with no mark means an inactive call. Calls of active or inactive are those of the source. No stated cut-off is given here; in the data, active means growth inhibition above about 70%; inactive means the rest.
# What was measured:
# [1] = NCI Yeast Anticancer Drug Screen. Data for the rad50 strain (AID 155);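 further: 0% = growth of vehicle-only cultures of the same strain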; details: S. cerevisiae rad50 strain growth inhibition, hits give high values
# Procedure, shortened: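 Yeast carrying a defined DNA repair defect were exposed to test compounds, and growth was compared with vehicle-treated controls to give percent inhibition.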
# [2] = NCI Yeast Anticancer Drug Screen. Data for the mec2-1 strain (AID 157); details: S. cerevisiae mec2-1 strain, hits give high values
# Procedure, shortened: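 Using mec2-1 yeast: add compound, measure growth, express inhibition versus vehicle-treated cultures.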
# [3] = NCI Yeast Anticancer Drug Screen. Data for the sgs1 mgt1 strain (AID 161);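 further: 0% = growth of cultures given vehicle only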; details: S. cerevisiae sgs1 mgt1 strain, hits give high values
# Procedure, shortened: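 Yeast cells carrying a defined DNA-repair defect were exposed to test compounds. Growth inhibition was measured relative to vehicle-treated controls.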
# [4] = NCI Yeast Anticancer Drug Screen. Data for the cln2 rad14 strain (AID 165);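 further: 0% = growth equal to vehicle treated cultures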; details: S. cerevisiae cln2 rad14 strain, hits give high values
# Procedure, shortened: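 Yeast strain cln2 rad14, bearing defects in cell cycle control and DNA repair, serves as the test system; values reflect growth inhibition compared with vehicle.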
# [5] = NCI Yeast Anticancer Drug Screen. Data for the bub3 strain (AID 167); details: S. cerevisiae bub3 mutant strain, hits give high values
# Procedure, shortened: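 Compounds were applied to a genetically altered yeast strain carrying a cell-cycle control defect. Growth inhibition was scored against vehicle-treated controls.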
# [6] = NCI Yeast Anticancer Drug Screen. Data for the mlh1 rad18 strain (AID 175); details: S. cerevisiae mlh1 rad18 strain growth inhibition, hits give high values
# Procedure, shortened: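 Steps: expose repair-defective yeast to compound; measure growth; express inhibition against vehicle-treated controls.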
# [7] = at 5.0 µM (retest, dose inferred, filed as 0.5)
# [8] = at 50.0 µM (retest, dose inferred, filed as 5.0)
smiles,measurement,setting,value
[Cl][Sn]([c]1ccccc1)([c]1ccccc1)[c]1ccccc1,growth inhibition,[1]; [7],99% (active)
same,growth inhibition,[1]; [8],98% (active)
same,growth inhibition,[2]; [7],99% (active)
same,growth inhibition,[2]; [8],99% (active)
same,growth inhibition,[3]; [7],100% (active)
same,growth inhibition,[3]; [8],99% (active)
same,growth inhibition,[4]; [7],99% (active)
same,growth inhibition,[4]; [8],99% (active)
same,growth inhibition,[5]; [7],100% (active)
same,growth inhibition,[5]; [8],99% (active)
same,growth inhibition,[6]; [7],99% (active)
same,growth inhibition,[6]; [8],98% (active)
CCC(CC)COC(=O)CI,growth inhibition,[1]; [7],33%
same,growth inhibition,[1]; [8],97% (active)
same,growth inhibition,[2]; [7],19%
same,growth inhibition,[2]; [8],79% (active)
same,growth inhibition,[3]; [7],28%
same,growth inhibition,[3]; [8],99% (active)
same,growth inhibition,[5]; [7],50%
same,growth inhibition,[5]; [8],86% (active)
same,growth inhibition,[6]; [7],-20%
same,growth inhibition,[6]; [8],87% (active)
NS(=O)(=O)CCl.[Hg],growth inhibition,[1]; [7],13%
same,growth inhibition,[1]; [8],99% (active)
same,growth inhibition,[2]; [7],17%
same,growth inhibition,[2]; [8],100% (active)
same,growth inhibition,[3]; [7],15%
same,growth inhibition,[3]; [8],100% (active)
same,growth inhibition,[4]; [7],3%
same,growth inhibition,[4]; [8],98% (active)
same,growth inhibition,[5]; [7],2%
same,growth inhibition,[5]; [8],99% (active)
same,growth inhibition,[6]; [7],-16%
same,growth inhibition,[6]; [8],93% (active)
C/C(=N\NC(=S)N1CC2CCC(CC2)C1)c1nccs1,growth inhibition,[1]; [7],89% (active)
same,growth inhibition,[1]; [8],98% (active)
same,growth inhibition,[2]; [7],77% (active)
same,growth inhibition,[2]; [8],99% (active)
same,growth inhibition,[3]; [7],92% (active)
same,growth inhibition,[3]; [8],99% (active)
same,growth inhibition,[3]; at 50.0 µM,87% (active)
same,growth inhibition,[4]; [7],86% (active)
same,growth inhibition,[4]; [8],98% (active)
same,growth inhibition,[4]; at 50.0 µM,87.2% (active)
same,growth inhibition,[5]; [7],95% (active)
same,growth inhibition,[5]; [8],99% (active)
same,growth inhibition,[5]; at 50.0 µM,86.5% (active)
same,growth inhibition,[6]; [7],95% (active)
same,growth inhibition,[6]; [8],98% (active)
O=[N+]([O-])/C=C/c1ccc([N+](=O)[O-])cc1,growth inhibition,[1]; [7],96% (active)
same,growth inhibition,[1]; [8],99% (active)
same,growth inhibition,[2]; [7],81% (active)
same,growth inhibition,[2]; [8],100% (active)
same,growth inhibition,[3]; [7],99% (active)
same,growth inhibition,[3]; [8],100% (active)
same,growth inhibition,[4]; [7],31%
same,growth inhibition,[4]; [8],99% (active)
same,growth inhibition,[5]; [7],94% (active)
same,growth inhibition,[5]; [8],100% (active)
same,growth inhibition,[6]; [7],15%
same,growth inhibition,[6]; [8],99% (active)
CC(C)CCCC(C)[C@H]1CCC2[C@@H]3CCC4Cc5nc6c(nc5C[C@]4(C)C3CC[C@@]21C)CC1CC[C@@H]2C(CC[C@@]3(C)C2CC[C@@H]3O)[C@@]1(C)C6 (stereo partly drawn),growth inhibition,[1]; at 50.0 µM,-7.05%
same,growth inhibition,[2]; at 50.0 µM,-37.7%
same,growth inhibition,[3]; at 50.0 µM,-12%
same,growth inhibition,[4]; at 50.0 µM,-7.9%
same,growth inhibition,[5]; at 50.0 µM,12.8%
same,growth inhibition,[6]; at 50.0 µM,7.95%
O=[N+]([O-])c1ccc2c(c1)Oc1cccnc1[Se]2,growth inhibition,[1]; at 50.0 µM,16.1%
same,growth inhibition,[2]; at 50.0 µM,8.6%
same,growth inhibition,[3]; at 50.0 µM,20.9%
same,growth inhibition,[4]; at 50.0 µM,8.25%
same,growth inhibition,[5]; at 50.0 µM,-11.5%
same,growth inhibition,[6]; at 50.0 µM,38.8%
[CH3][Sb]1([Cl])[CH2]CC[CH2]1,growth inhibition,[1]; at 50.0 µM,0.2%
same,growth inhibition,[2]; at 50.0 µM,26.1%
same,growth inhibition,[3]; at 50.0 µM,-5.6%
same,growth inhibition,[4]; at 50.0 µM,-3.1%
same,growth inhibition,[5]; at 50.0 µM,32.5%
C=CC(=O)NCO,growth inhibition,[1]; at 50.0 µM,-3.9%
same,growth inhibition,[2]; at 50.0 µM,15.2%
same,growth inhibition,[3]; at 50.0 µM,-1.4%
same,growth inhibition,[4]; at 50.0 µM,-20.4%
same,growth inhibition,[5]; at 50.0 µM,3.6%
CCCCCCNC(=O)C(C)Br (stereo not drawn),growth inhibition,[1]; at 50.0 µM,-7.35%
same,growth inhibition,[2]; at 50.0 µM,4.9%
same,growth inhibition,[3]; at 50.0 µM,-0.55%
same,growth inhibition,[4]; at 50.0 µM,-12.4%
same,growth inhibition,[5]; at 50.0 µM,9.95%
same,growth inhibition,[6]; at 50.0 µM,1.85%
NNC(=O)c1ccc(O)cc1,growth inhibition,[1]; at 50.0 µM,1.15%
same,growth inhibition,[2]; at 50.0 µM,-2.65%
same,growth inhibition,[3]; at 50.0 µM,-13.3%
same,growth inhibition,[4]; at 50.0 µM,-17.4%
same,growth inhibition,[5]; at 50.0 µM,-0.05%
same,growth inhibition,[6]; at 50.0 µM,18.2%
CC1=C[C@H]2O[C@@H]3[C@H](O)[C@@H](O)[C@](C)(C2(COC(=O)CCl)CC1)[C@@]31CO1 (stereo partly drawn),growth inhibition,[1]; at 50.0 µM,87% (active)
same,growth inhibition,[2]; at 50.0 µM,89.7% (active)
same,growth inhibition,[3]; at 50.0 µM,87.7% (active)
same,growth inhibition,[4]; at 50.0 µM,90.2% (active)
same,growth inhibition,[5]; at 50.0 µM,88.5% (active)
COP(=O)(OC)/C(C#N)=C/c1ccco1,growth inhibition,[1]; at 50.0 µM,-35.3%
same,growth inhibition,[2]; at 50.0 µM,-29.1%
same,growth inhibition,[3]; at 50.0 µM,-46.5%
same,growth inhibition,[4]; at 50.0 µM,-27.8%
same,growth inhibition,[5]; at 50.0 µM,-42.6%
same,growth inhibition,[6]; at 50.0 µM,-41.1%
COC1C=CC23c4cc5c(cc4COC2(O)CN(C)C3C1)OCO5 (stereo not drawn),growth inhibition,[1]; at 50.0 µM,-18.2%
same,growth inhibition,[2]; at 50.0 µM,-26.2%
same,growth inhibition,[3]; at 50.0 µM,-56.5%
same,growth inhibition,[4]; at 50.0 µM,-4.5%
same,growth inhibition,[5]; at 50.0 µM,-18.9%
same,growth inhibition,[6]; at 50.0 µM,-28.6%
NC1C[S][Sn][O]C1=O (stereo not drawn),growth inhibition,[1]; at 50.0 µM,14.2%
same,growth inhibition,[2]; at 50.0 µM,14.3%
same,growth inhibition,[3]; at 50.0 µM,3.2%
same,growth inhibition,[4]; at 50.0 µM,-21.4%
same,growth inhibition,[5]; at 50.0 µM,4.9%
same,growth inhibition,[6]; at 50.0 µM,14.6%
CC(C)[C@]12O[C@H]1[C@@H]1O[C@]13[C@]1(O[C@H]1C[C@H]1C4=C(CC[C@@]13C)C(=O)OC4)[C@@H]2O,growth inhibition,[1]; at 50.0 µM,4.6%
same,growth inhibition,[2]; at 50.0 µM,2.9%
same,growth inhibition,[3]; at 50.0 µM,-20.1%
same,growth inhibition,[4]; at 50.0 µM,-5.1%
same,growth inhibition,[5]; at 50.0 µM,-17.2%
O=C(Nc1ccc(S(=O)(=O)Nc2ccc(N=Nc3ccc(N=Nc4ccccc4)cc3)cc2)cc1)C(N1CC1)(N1CC1)N1CC1,growth inhibition,[1]; at 50.0 µM,30.4%
same,growth inhibition,[2]; at 50.0 µM,-9.5%
same,growth inhibition,[3]; at 50.0 µM,3.95%
same,growth inhibition,[4]; at 50.0 µM,9.05%
same,growth inhibition,[5]; at 50.0 µM,-3.8%
